# Screening data: PubChem, National Center for Advancing Translational Sciences (NCATS)
# This is a sample that favours compounds with a hit; in the whole collection about 21% have one here.
# Pf growth 48h – inhibits P. falciparum growth in the first generation, 48 h; AID 504832; hit rate 5.9% among 310,000; P. falciparum luciferase growth in erythrocytes, 48 h; Potency, µM (titrated, usually from 28.7 µM), inactives show at the highest dose activity change, negative = inhibition, actives largely listed as inhibitors; note: potency is the fitted concentration of half-maximal effect; % is set by controls: 0 for no effect and ±100 for the full control effect
#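 A one-generation exposure of luciferase-tagged malaria parasites in RPMI 1640/Albumax erythrocyte culture, 37 C and 5% CO2. Inhibition is inferred from decreased luminescence after adding detection reagent.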
# Sm TGR block – inhibitors of Schistosoma mansoni thioredoxin glutathione reductase; Q962Y6; hit rate 3% among 360,000; Potency, µM (highest dose often 114 µM), for inactives: top-dose activity change, negative = inhibition, most hits filed as inhibitors; purified TGR, DTNB reduction, TNB absorbance 405 nm; AID 485364; note: potency is the fitted concentration of half-maximal effect; % is set by controls: 0 for no effect and ±100 for the full control effect; nearly all actives have a fitted effect of over 60% in size
#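 Kinetic colorimetric format: TGR-catalysed, NADPH-driven DTNB reduction monitored via TNB absorbance. Enzyme dispensed at 20 nM; compound exposure 15 min at room temperature before reaction start.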
# Cycloheximide cs – counter-screen hit for Shiga toxin inhibitors, cycloheximide; max response, %; AID 2314; hit rate 12% among 300,000; cell reporter, cycloheximide protein synthesis inhibition counterscreen; in the data active = max response mostly above about 13%, no sharp cut-off; inactive = mostly below about 14%; note: read at 38.3 µM for the half of the compounds with a filed dose; 0% is about no effect
# Shiga inhibitor – Shiga toxin inhibition; inhibition, % at 38.7 µM; hit rate 9.2% among 290,000; AID 2315; Vero cells, Shiga toxin protein synthesis inhibition reporter; in the data active = inhibition mostly above about 28%, no sharp cut-off; inactive = mostly below about 43%; note: 0% is about no effect
# Pf growth 96h – inhibits malaria parasite growth, 96 h; AID 504834; hit rate 6.9% among 320,000; P. falciparum luciferase reporter growth, 96 h; Potency, µM (highest dose often 28.7 µM), inactives show at the highest dose activity change, negative = inhibition, hits mostly inhibitors; note: potency is the fitted concentration of half-maximal effect; % is set by controls: 0 for no effect and ±100 for the full control effect
#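 Two parasite generations (96 h, 37 C, 5% CO2) of compound exposure in infected erythrocytes (0.05% parasitemia, 2% hematocrit). Luciferase-reporter P. falciparum; decreased luminescence indicates inhibited growth, aimed at apicoplast-acting delayed death.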
# NS1 inh – influenza NS1 inhibition; hit rate 0.4% among 270,000; Potency, µM (series often up to 46.1 µM), for inactives: at the highest dose activity, positive = more growth; calls by dose curve; note: potency is the fitted concentration of half-maximal effect; actives are rising curves; nearly all actives have a fitted effect of over 50% in size
#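 Recovery from NS1-induced slow growth read by OD600 in budding yeast switched to galactose assay medium (pH 6.0, -URA) at 1:100 dilution. Compound 23 nl per well; the matching strain lacking NS1 serves as control.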
# * marks the source's active call; other numbers are inactive results; i = inactive; u = inconclusive; x = not tested or not shown; [ ] = another dose, or the depositor's remark. Unless noted, calls come from the whole dose curve; as a rule, active = well fitted curve in the direction sought with a large enough effect; inconclusive = small, poorly fitted or top-dose-only effect, or another doubt; inactive = no such curve, though single readings can be large; an effect the other way counts as inactive or inconclusive.
SMILES,Pf growth 48h,Sm TGR block,Cycloheximide cs,Shiga inhibitor,Pf growth 96h,NS1 inh
O=C(c1cccs1)N1N=C(c2ccccc2)CC1c1ccccc1O (centres undefined),3.3µM*,8%,-1,3,19%,12%
CC(C)(C)N(Cc1ccccc1)C(=O)COC(=O)C1CCN(c2ccc(C(F)(F)F)cn2)CC1,10µM*,7%,x,x,u,x
O=C(NC1CCCCC1)c1ccc([N+](=O)[O-])o1,10µM*,-32%,43*,72*,-10%,-22%
O=C(N/N=C/c1ccc(O)cc1)c1ccncc1,-8%,11%,9.8*,21,5%,12%
COc1ccc(-c2cn(-c3ccc(C)cc3C)c(=S)[nH]2)cc1OC,x,-24%,2,21,38%,u
Cc1noc(C)c1-c1ccc2ncnc(NCC3CCCCN3C)c2c1 (centres undefined),4.1µM*,-4%,-7,-2,2.3µM*,x
Fc1cccc(F)c1/C=N/N1CCOCC1,16%,4%,19,17,-1%,x
Cc1cc2oc3c(c(=O)c2cc1C)C(c1ccc(C(C)C)cc1)N(c1nc(C)c(C)s1)C3=O (centres undefined),x,3%,x,x,x,x
COc1ccc(NC2CCCN(C(=O)c3ccc(C)nc3)C2)cc1 (centres undefined),0%,-16%,-3,13,u,-19%
COc1ccc(Nc2nc(Cl)nc(Nc3ccc(OC)cc3)n2)cc1,-2%,2%,6,-3,208%,x
COc1ccc(-c2nnc(SCC(=O)Oc3c(C)cccc3C)o2)cc1OC,x,4%,x,x,x,x
COc1ccc(NC(=O)CCCn2c(=O)c3sccc3n(Cc3ccc(C)cc3C)c2=O)cc1,-2%,-12%,-6,-14,8.3µM*,10%
O=C(COc1ccc(Cl)cc1[N+](=O)[O-])N/N=C/c1cccs1,16%,3%,31,49,-2%,x
Cc1ccc(NC(=O)Nc2ccc(S(N)(=O)=O)cc2)cc1,31%,0%,30*,49*,11%,x
C=C[C@@H]1c2cc(C)ccc2N(S(=O)(=O)c2ccc(C)cc2)[C@H](c2ccc(OC(C)=O)cc2)C1(C#N)C#N,u,-1%,x,x,u,x
Cc1ccc(/C=N/Nc2cn[nH]c(=O)n2)o1,35%,50%,24*,88*,11%,-7%
CCc1nn(C(C)C(=O)Nc2cccc(C)c2C)c(=O)c2cc3occc3n12 (centres undefined),9.3µM*,-7%,1,49,-11%,-13%
CC1CCCC(C)N1C(=C(Cl)Cl)C(=C1SCCS1)[N+](=O)[O-] (centres undefined),-29%,-7%,8,22,u,x
C=CCOc1cccc(C2c3c(oc4ccc(F)cc4c3=O)C(=O)N2CCCN2CCOCC2)c1 (centres undefined),12µM*,u,-2,1,6%,u
CCN(CC)S(=O)(=O)c1ccc(N2CCOCC2)c(NC(=O)c2cc(-c3ccccn3)nc3ccccc23)c1,1.9µM*,-6%,-1,-12,8.3µM*,x
CC(Cc1ccccc1)[n+]1cc(/N=C(\[O-])Nc2ccccc2)on1 (centres undefined),4%,10%,17*,28,x,-16%
CCc1ccn2cc(-c3ccc4c(c3)OCO4)nc2c1,12%,-4%,5,-24,130%,-69%
O=C(Nc1ccccc1)Nc1cccc(-c2cn3cccnc3n2)c1,0%,8%,-3,-4,33%,-11%
CN(C(=O)c1ccc2c(c1)OCO2)C1CCS(=O)(=O)C1 (centres undefined),9%,1%,x,x,20%,x
Cc1cc2sc(NC(=O)c3ccco3)nc2cc1Cl,322%,0%,71*,79*,-28%,0%
SMILES,Pf growth 48h,Sm TGR block,Cycloheximide cs,Shiga inhibitor,Pf growth 96h,NS1 inh
CCC(c1nnnn1Cc1ccco1)N(Cc1cc2cc(C)cc(C)c2[nH]c1=O)CC1CCCO1 (centres undefined),u,22µM*,4,29,25%,2%
Cc1nc(N2CCCCC2)c2c(C)c(C(=O)Nc3ccccc3C(F)(F)F)sc2n1,9.3µM*,-2%,-5,41,u,x
O=C(N/N=C/c1ccc([N+](=O)[O-])o1)c1cc2c(ccc3ccccc32)o1,u,-19%,5,17,u,-6%
Cc1cccc(C2C3=C(Nc4[nH]n(-c5ccccc5)c(=O)c42)c2ccccc2C3=O)c1 (centres undefined),u,-3%,-2,-8,u,u
CCC(C)(C)c1ccc(OCCCC[n+]2ccc(C)cc2)c(C(C)(C)CC)c1,1.9µM*,-10%,-5,-21,3.7µM*,x
CCOC(=O)c1c(C)oc2c(Cl)cc(NS(=O)(=O)c3ccc(Cl)c(C)c3)cc12,x,3%,x,x,x,x
CCCc1cc(=O)[nH]c(SCCc2ccccc2)n1,17%,7%,12*,30,9.3µM*,-2%
O=C1C(Cl)=C(N2CCCCC2)C(=O)C(Cl)=C1c1cnc(N2CCCCC2)s1,10µM*,0.25µM*,-3,13,-6%,0%
O=c1c(-c2ccc(O)cc2)coc2cc(OC3OC(CO)C(O)C(O)C3O)ccc12 (centres undefined),-15%,-10%,20*,43*,3%,-14%
COc1ccc(C2c3c(ncn(CCCO)c3=N)Oc3ccc4ccccc4c32)cc1 (centres undefined),12µM*,65%,-3,2,u,-11%
COC(=O)CCCNC(=O)CC1C(=O)NCCN1Cc1ccoc1 (centres undefined),32%,45µM*,-2,17,13µM*,0%
Cc1ccccc1C(=O)Nc1cccc(-c2ccc3nncn3n2)c1,u,16%,12,28,-13%,x
COc1cc(-c2nc3c[n+](CC(=O)c4ccccc4)ccc3n2C)cc(OC)c1OC,7.4µM*,-5%,-1,8,-13%,7%
O=C(O)c1cc(-c2ccc(Cl)cc2)n(-c2ccc(Cl)cc2)n1,i,6%,3,5,6%,x
COc1cccc(CN=c2c([N+](=O)[O-])nn(-c3ccccc3C)n2O)c1,-28%,-6%,2,33,u,x
CN(C)NC(=S)NC1(C)CCS(=O)(=O)C1 (centres undefined),14%,-2%,-2,14,9%,-2%
O=C(Nc1ccccc1)OCc1cc(-c2ccccc2Cl)on1,24%,9%,39*,69*,125%,-9%
COc1ccc(-c2noc3c2-c2nc(-c4c(F)cccc4F)sc2CC3)cc1,32%,u,-1,-8,29%,-8%
N/C(=N\OC(=O)Cc1ccc([N+](=O)[O-])cc1)c1cccc(Br)c1,-2%,-7%,5,18,u,3%
O=C(Cn1cnc([N+](=O)[O-])c1)Nc1cc(Oc2ccc(Cl)cc2Cl)cc([N+](=O)[O-])c1,13µM*,-3%,1,13,-18%,u
Cc1cccc(NC(=O)c2ccccc2OCC(=O)c2ccccc2)c1,17%,-1%,-4,-11,20%[5.75 µM],-5%
CCN(CC)S(=O)(=O)c1ccc2c(c1)nc(CCC(=O)Nc1ccc(N3CCOCC3)cc1)n2C,15µM*,-15%,-1,3,u,x
O=C(Nc1cccc(NC(=O)c2cccs2)c1)c1ccc(F)cc1,3%,3%,-2,4,19%,2%
